Growth data for 9 compounds are collected here from PubChem BioAssay (NCI).

Compounds without any hit were thinned out: in the full panel of roughly 83,000, 20% have a hit.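 The endpoint reported here, percent growth, reads 100 for growth as untreated, 0 for no net growth and -100 for all cells dead.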 Unmarked numbers belong to inactive results. Activity calls are given as the source filed them. How the source made its calls: active means growth percent below 10; inactive means the rest.

Among the test systems are DU-145 prostate; K-562 leukemia; MALME-3M melanoma; MDA-MB-231 breast; RXF 393 renal; SF-268 CNS; SF-295 CNS; SF-539 CNS; UACC-257 melanoma; HCT-15 colon; HT29 colon; SNB-75 CNS; SNB-19 CNS; U251 CNS; PC-3 prostate; SK-MEL-5 melanoma; UACC-62 melanoma; LOX IMVI melanoma; SK-MEL-28 melanoma.
Holding throughout (assay): NCI-60 one-dose screen, 48 h (100 = growth as untreated, 0 = no growth, -100 = all killed)
What all share (conditions): 10 µM unless noted

As to `O=C1/C(=C\c2cccnc2)SC(=S)N1CCc1ccc(O)cc1`, the growth in the assay with DU-145 prostate is 16.6%; in the assay on K-562 leukemia, 36%; in the assay on MALME-3M melanoma, 79.6%; in the assay on MDA-MB-231 breast, 47.1%; with RXF 393 renal, 25.1%; in the assay on SF-268 CNS, 68.5%. Besides, the growth with SF-295 CNS is 94%; with SF-539 CNS it was 23.2%; in the assay on UACC-257 melanoma, 38.9%; in the assay with HCT-15 colon it was 19.2%; in the assay with HT29 colon it was 105%; in the assay on SNB-75 CNS it was -4.79% (active). Also, the growth is 82.5% with SNB-19 CNS; 68.3% in the assay on U251 CNS; 42.2% in the assay on PC-3 prostate; 90.1% with SK-MEL-5 melanoma; 59.9% in the assay on UACC-62 melanoma; 17.4% with LOX IMVI melanoma. Further, the growth in the assay on SK-MEL-28 melanoma was 71%.

Turning to `O=[N+]([O-])c1ccc(-c2cc(-c3ccc(Nc4nc(Nc5ccc(Cl)cc5)nc(Nc5ccc(Cl)cc5)n4)cc3)no2)cc1`, the growth with DU-145 prostate was 87.7%; in the assay on K-562 leukemia it was 65.6%; with MALME-3M melanoma, 96.3%; in the assay with MDA-MB-231 breast, 73.5%; with RXF 393 renal, 71.7%; in the assay on SF-268 CNS it was 96.1%. The growth in the assay with SF-295 CNS is 563%; with SF-539 CNS, 95.4%; in the assay with UACC-257 melanoma, 105%; in the assay with HCT-15 colon, 89.9%; with HT29 colon it was 16.5%; in the assay on SNB-19 CNS it was 98.2%. The growth with U251 CNS is 91.9%; in the assay with PC-3 prostate, 74.1%; with SK-MEL-5 melanoma, 79.5%; in the assay on UACC-62 melanoma, 95.7%; with LOX IMVI melanoma, 84.4%; in the assay with SK-MEL-28 melanoma, 40.5%.

As for `O=S(=O)(O)c1ccc(N/N=C/c2ccccc2Cl)cc1`, the growth with DU-145 prostate is 116%; in the assay on K-562 leukemia, 95.6%; with MALME-3M melanoma it was 109%; in the assay on MDA-MB-231 breast it was 118%; in the assay with RXF 393 renal, 125%; with SF-268 CNS, 103%. The growth in the assay with SF-295 CNS was 108%; with SF-539 CNS, 101%; in the assay with UACC-257 melanoma, 116%; in the assay with HCT-15 colon, 97%; with HT29 colon it was 100%; with SNB-75 CNS, 94.6%. Moreover, the growth in the assay on SNB-19 CNS is 109%; with U251 CNS it was 99.5%; with PC-3 prostate it was 99.2%; in the assay with SK-MEL-5 melanoma, 103%; in the assay with UACC-62 melanoma it was 111%; in the assay on LOX IMVI melanoma, 128%. Moreover, the growth in the assay on SK-MEL-28 melanoma is 111%.

`Fc1c[c-]c(-c2ccccn2)c(F)c1.[CH3-].[Pt+2].c1ccc(P(C[PH+](c2ccccc2)c2ccccc2)c2ccccc2)cc1`: the growth in the assay with DU-145 prostate was 5.54% (active); in the assay with K-562 leukemia, 4.93% (active); in the assay with MALME-3M melanoma it was -83.2% (active); in the assay with MDA-MB-231 breast, -59% (active); in the assay with RXF 393 renal, -82.3% (active); in the assay with SF-268 CNS, 16.9%. Besides, the growth with SF-295 CNS was 6.1% (active); in the assay on SF-539 CNS, -86.3% (active); in the assay with UACC-257 melanoma it was -4.95% (active); in the assay with HCT-15 colon it was -51.4% (active); in the assay with HT29 colon, 1.16% (active); with SNB-75 CNS, -14.1% (active). In addition, the growth was -54.8% (active) with SNB-19 CNS; -71.7% (active) in the assay with U251 CNS; -33.2% (active) in the assay on PC-3 prostate; -97.1% (active) in the assay on SK-MEL-5 melanoma; -18.7% (active) in the assay on UACC-62 melanoma; -92.9% (active) in the assay on LOX IMVI melanoma. Besides, the growth with SK-MEL-28 melanoma was -51.2% (active).

As to `NS(=O)(=O)c1cnccc1Oc1cccc2cccnc12`, the growth in the assay with DU-145 prostate was 108%; in the assay with K-562 leukemia, 82.4%; in the assay with MALME-3M melanoma it was 96%; with MDA-MB-231 breast it was 102%; in the assay with RXF 393 renal it was 104%; in the assay with SF-268 CNS it was 101%. Besides, the growth with SF-295 CNS is 120%; in the assay with SF-539 CNS, 88.3%; in the assay with UACC-257 melanoma it was 114%; in the assay on HCT-15 colon, 90.5%; with HT29 colon it was 107%; in the assay with SNB-75 CNS it was 89.6%. The growth in the assay with SNB-19 CNS is 99.6%; in the assay on U251 CNS it was 102%; with PC-3 prostate, 95.9%; with SK-MEL-5 melanoma, 106%; in the assay with UACC-62 melanoma it was 104%; in the assay on SK-MEL-28 melanoma, 109%.

In the case of `CC/C=C1/C(=O)C=C[C@@H]1C/C=C\CCCC(=O)O`, the growth in the assay on DU-145 prostate is 98.3%; with K-562 leukemia, 25.1%; in the assay on MALME-3M melanoma, 101%; in the assay with MDA-MB-231 breast, 79.4%; with RXF 393 renal it was 110%; in the assay with SF-268 CNS, 92.4%. Further, the growth was 101% in the assay on SF-295 CNS; 101% in the assay on SF-539 CNS; 73.9% with UACC-257 melanoma; 72.8% in the assay on HCT-15 colon; 78.9% in the assay on HT29 colon; 105% in the assay on SNB-75 CNS. Moreover, the growth with SNB-19 CNS is 92.1%; in the assay on U251 CNS, 64.9%; with PC-3 prostate, 80.5%; with SK-MEL-5 melanoma it was 81.5%; in the assay on UACC-62 melanoma, 30.7%; in the assay on LOX IMVI melanoma, 19.9%. The growth in the assay with SK-MEL-28 melanoma is 96.9%.

With `COC(=O)CCC1=C(C)C2=NC1=CC1=NC(=CC3=NC(=Cc4[nH]c(/c(=C(/C)O)c4C)=C2)C(C(C)=O)=C3C)C(C)=C1CCC(=O)OC`, the growth with DU-145 prostate was 110%; with K-562 leukemia, 112%; with MALME-3M melanoma it was 96%; with MDA-MB-231 breast it was 103%; in the assay on RXF 393 renal, 112%; with SF-268 CNS it was 98.9%. The growth was 104% in the assay on SF-295 CNS; 97.7% with SF-539 CNS; 90.3% in the assay with UACC-257 melanoma; 99.8% with HCT-15 colon; 107% in the assay with HT29 colon; 90.6% in the assay on SNB-75 CNS. The growth in the assay on SNB-19 CNS is 97.3%; in the assay on U251 CNS, 98.9%; in the assay on PC-3 prostate, 83.7%; in the assay on SK-MEL-5 melanoma, 103%; with UACC-62 melanoma, 97.2%; with LOX IMVI melanoma, 96%. Also, the growth in the assay with SK-MEL-28 melanoma is 115%.

With `c1cc2ccc3cc2cc1CNCCOCCNCc1ccc2ccc(cc2c1)CNCCOCCNC3`, the growth was -29.3% (active) in the assay with DU-145 prostate; 6.81% (active) with K-562 leukemia; -64.5% (active) with MALME-3M melanoma; -53.8% (active) in the assay with MDA-MB-231 breast; -40.1% (active) in the assay with RXF 393 renal; -55.5% (active) in the assay with SF-268 CNS. Further, the growth was 14.5% in the assay on SF-295 CNS; -53.4% (active) in the assay with SF-539 CNS; 25.5% in the assay on UACC-257 melanoma; -34.3% (active) with HT29 colon; -98.7% (active) in the assay with SNB-75 CNS; -21.8% (active) with SNB-19 CNS. For the same compound, the growth with U251 CNS is -20.4% (active); in the assay with PC-3 prostate, -38.1% (active); in the assay on SK-MEL-5 melanoma, 1.54% (active); with UACC-62 melanoma it was -52.8% (active); in the assay with LOX IMVI melanoma it was -25.3% (active); in the assay with SK-MEL-28 melanoma, -8.69% (active).

As to `COc1ccc(-c2nc(SCC(=O)Nc3nc(-c4ccccc4)cs3)[nH]c(=O)c2C#N)cc1`, the growth was 118% with DU-145 prostate; 93.5% in the assay with K-562 leukemia; 90.1% in the assay with MALME-3M melanoma; 95.1% in the assay on MDA-MB-231 breast; 96.6% with RXF 393 renal; 95.9% in the assay on SF-268 CNS. In addition, the growth was 96.3% in the assay on SF-295 CNS; 103% in the assay with SF-539 CNS; 109% in the assay on UACC-257 melanoma; 109% in the assay with HCT-15 colon; 115% with HT29 colon; 70.4% with SNB-75 CNS. Moreover, the growth was 109% in the assay on SNB-19 CNS; 103% in the assay with U251 CNS; 86% with PC-3 prostate; 102% in the assay with SK-MEL-5 melanoma; 92.1% in the assay on UACC-62 melanoma; 104% in the assay on SK-MEL-28 melanoma.
